Results published in the supplement of paper PMC11624193, “Coupling cellular drug-target engagement to downstream pharmacology with CeTEAM” (Nature Communications, 2024).
Counter-ions that a name gives are not always drawn. Values without a mark were called inactive.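 Rule for the calls: active = log2 fold change beyond 2 SD from the library mean after excluding viability outliers; inactive = within 2 SD.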

What follows are compounds tested against PARP1 L713F-nLuc biosensor (HCT116) (UniProt P09874) (assay: PARP1 L713F-nLuc/akaLuc ratio relative to DMSO control (biosensor stabilization) (fold change); higher = more PARP1 biosensor stabilization (target engagement / stabilizer), active = hit call of the paper). Details: stock concentration (mM; final µM = stock mM x 1): 10; 24 h.
Sequence of PARP1 L713F-nLuc biosensor (HCT116) (P09874 whole entry L713F, looked up): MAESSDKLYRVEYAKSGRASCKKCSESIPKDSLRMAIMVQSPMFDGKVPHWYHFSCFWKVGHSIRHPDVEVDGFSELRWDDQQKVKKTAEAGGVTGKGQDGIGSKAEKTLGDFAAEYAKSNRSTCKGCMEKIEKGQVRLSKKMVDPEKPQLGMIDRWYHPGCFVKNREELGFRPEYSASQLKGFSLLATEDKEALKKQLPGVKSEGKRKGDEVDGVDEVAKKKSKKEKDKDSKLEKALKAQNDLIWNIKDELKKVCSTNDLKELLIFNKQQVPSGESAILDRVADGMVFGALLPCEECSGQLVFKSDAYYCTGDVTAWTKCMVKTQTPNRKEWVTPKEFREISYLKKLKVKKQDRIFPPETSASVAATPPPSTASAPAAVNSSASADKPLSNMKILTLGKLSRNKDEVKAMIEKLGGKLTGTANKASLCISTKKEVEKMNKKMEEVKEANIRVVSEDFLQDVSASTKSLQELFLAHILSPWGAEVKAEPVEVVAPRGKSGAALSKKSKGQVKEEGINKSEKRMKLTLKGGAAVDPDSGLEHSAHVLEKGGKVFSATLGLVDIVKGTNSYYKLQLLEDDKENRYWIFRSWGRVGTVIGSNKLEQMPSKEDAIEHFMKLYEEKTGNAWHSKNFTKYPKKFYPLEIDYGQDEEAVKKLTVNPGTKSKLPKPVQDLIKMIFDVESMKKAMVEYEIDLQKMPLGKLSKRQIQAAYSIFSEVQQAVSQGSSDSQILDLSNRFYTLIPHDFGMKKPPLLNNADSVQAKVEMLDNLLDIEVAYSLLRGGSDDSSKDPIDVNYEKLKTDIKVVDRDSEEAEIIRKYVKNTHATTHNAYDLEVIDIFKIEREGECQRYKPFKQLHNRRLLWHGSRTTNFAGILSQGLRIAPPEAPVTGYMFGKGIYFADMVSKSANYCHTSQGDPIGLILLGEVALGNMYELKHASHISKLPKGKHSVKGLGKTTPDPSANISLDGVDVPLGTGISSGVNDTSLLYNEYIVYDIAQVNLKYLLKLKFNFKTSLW

| SMILES | PARP1 L713F-nLuc/akaLuc ratio |
| --- | --- |
| Nc1cccc(Nc2ncc(-c3ccc(Cl)cc3)o2)c1 | 0.952 |
| NS(=O)(=O)NCCNc1nonc1/C(=N/O)Nc1ccc(F)c(Br)c1 | 0.587 |
| O=C(Nc1ccc(-c2ccnc(Nc3ccc(N4CCOCC4)cc3)n2)cc1)C1CCCN1 (stereo not drawn) | 0.659 |
| Cn1ncc(Cl)c1-c1cc(C(=O)N[C@H](CN)Cc2cccc(F)c2)sc1Cl [Afuresertib (hydrochloride)] | 0.764 |
| C[C@]12CC[C@@H]3c4ccc(O)cc4C[C@@H](CCCCCCCCC[S+]([O-])CCCC(F)(F)C(F)(F)F)[C@H]3[C@@H]1CC[C@@H]2O (stereo partly drawn) [Fulvestrant] | 0.949 |
| CNc1cc(Nc2cccn(-c3ccccn3)c2=O)nn2c(C(=O)N[C@@H]3C[C@@H]3F)cnc12 | 0.72 |
| CO[C@H]1C[C@@H]2CC[C@@H](C)[C@@](O)(O2)C(=O)C(=O)N2CCCC[C@H]2C(=O)O[C@H]([C@H](C)C[C@@H]2CC[C@@H](OCCO)[C@H](OC)C2)CC(=O)[C@H](C)/C=C(\C)[C@@H](O)[C@@H](OC)C(=O)[C@H](C)C[C@H](C)/C=C/C=C/C=C/1C [Everolimus (RAD001)] | 0.669 |
| N=C(N)NC(=N)NCCc1ccccc1 [Phenformin (hydrochloride)] | 0.696 |
| COc1cc(/C=C/C(=O)O[C@H]2CC[C@]34C[C@]35CC[C@]3(C)[C@@H]([C@H](C)CCC=C(C)C)CC[C@@]3(C)[C@@H]5CC[C@H]4C2(C)C)ccc1O [γ-Oryzanol] | 1.11 |
| CN(C)C(=N)NC(=N)N [Metformin (hydrochloride)] | 0.94 |
| CCOC(=O)c1cnc(NC2(c3ccccc3)CC2)nc1 | 0.982 |
| COc1ccc(C2(CNC(=O)c3ccc(NC(=O)c4ccco4)cc3)CCOCC2)cc1 | 1.23 |
| O=c1[nH]c(CSC2CCC(O)CC2)nc2cc(OCC3CC3)cc(F)c12 (stereo not drawn) | 1.21 |
| COC(=O)c1ccc2c(c1)nc(NC(=O)c1ccccc1)n2CCCc1ccccc1 | 0.949 |
| COc1cc(OC)cc(N(CCNC(C)C)c2ccc3ncc(-c4cnn(C)c4)nc3c2)c1 | 1.09 |
| NC(=O)c1ncn(C2OC(CO)C(O)C2O)c1N (stereo not drawn) [AICAR (phosphate)] | 1.04 |
| C=CC(=O)N1CCC(Oc2cc3c(Nc4ccc(Cl)c(Cl)c4F)ncnc3cc2OC)CC1 [Poziotinib (HM781-36B)] | 1.28 |
| CNCc1ccc(-c2cc3cc(F)cc(C(N)=O)c3o2)cc1 [Mefuparib (hydrochloride)] | 10.5 (active) |
| CCn1c(C(=O)N(C2CC2)C2CC2)cc2c3c(ncn3C)c(Nc3cc(C)n(C)n3)nc21 | 1.01 |

| SMILES | PARP1 L713F-nLuc/akaLuc ratio |
| --- | --- |
| N#Cc1ccnc(N2C(=O)CC[C@H]2C(=O)N(c2cncc(F)c2)[C@H](C(=O)NC2CC(F)(F)C2)c2ccccc2Cl)c1 [Ivosidenib (AG-120)] | 0.863 |
| CO[C@@H](C(=O)N1Cc2[nH]nc(NC(=O)c3ccc(N4CCN(C)CC4)cc3)c2C1)c1ccccc1 [Danusertib] | 0.752 |
| Cn1cnc2c(F)c(Nc3ccc(Br)cc3F)c(C(=O)NOCCO)cc21 | 0.546 |
| C=C(c1ccc(C(=O)O)cc1)c1cc2c(cc1C)C(C)(C)CCC2(C)C [Bexarotene] | 0.719 |
| CS(=O)(=O)c1ccc(Oc2cc(F)cc(C#N)c2)c2c1C(O)C(F)C2 (stereo not drawn) | 0.836 |
| COCCCc1sc(-c2ccccc2)nc1C(=O)Nc1ccccc1-c1nc2cc(CN3CCCC3)cnc2s1 [Sirtuin modulator 1] | 0.737 |
| O=C(O)CNC(=O)c1nc(Cl)c2ccccc2c1O | 0.618 |
| CN(C)c1nc2c(Br)c(Br)c(Br)c(Br)c2n1CC(=O)O | 1.02 |
| CO[C@@H](C(=O)N1Cc2[nH]nc(NC(=O)c3ccc(N4CCN(C)CC4)cc3)c2C1)c1ccccc1 | 0.781 |
| O=C(O)c1cnn(-c2nc3cc(OC(F)(F)F)c(Cl)cc3[nH]2)c1 | 0.757 |
| CC(C)c1c(-c2cnn(C(C)(C)C)c2)nc2c(C#N)c[nH]n2c1=O | 1.58 |
| Cc1cn(-c2cc(NC(=O)c3ccc(C)c(Nc4nccc(-c5cnccn5)n4)c3)cc(C(F)(F)F)c2)cn1 [Radotinib] | 0.904 |
| O=C(Nc1cccnc1)N1CCC(Cc2cccc(Oc3ccc(C(F)(F)F)cn3)c2)CC1 | 0.451 |
| CN(C)C(=O)/C(C#N)=C/c1ccc(-c2nc3cnc4[nH]ccc4c3n2C2CCCCC2)o1 | 1.08 |
| C/C(=N\NC(=O)c1cccc(S(=O)(=O)N2CCN(C)CC2)c1)c1cc(Cl)ccc1O [Seclidemstat] | 0.552 |
| Clc1cc2c(NC3CCCC3)nnc(-c3ccncc3)c2cc1Cl | 0.888 |
| CN[C@@H](C)C(=O)N[C@H]1CN(C(=O)CC(C)C)CC[C@H]2CC[C@@H](C(=O)NC(c3ccccc3)c3ccccc3)N2C1=O | 0.738 |
| O=C(O)CCCCC(CCSCc1ccccc1)SCc1ccccc1 (stereo not drawn) | 1.06 |
| CC(C)(C)NC(=O)[C@H]1CC[C@H]2[C@@H]3CC[C@H]4NC(=O)C=C[C@]4(C)[C@H]3CC[C@]12C [Finasteride] | 1.22 |
